The results in this text go back to PubChem BioAssay (Tox21).

Each structure is given as a SMILES string. Values joined by “and” are separate entries in the source; they are usually repeats but may differ in a detail not shown here. Equal entries are not always repeated. Inconclusive results are not listed. Active and inactive are the calls of the source. Unless noted, calls come from the whole dose curve; as a rule, active = well fitted curve in the direction sought with a large enough effect in the repeat runs; inconclusive = weak or mixed curves; inactive = no such curve, though single readings can be large; an effect the other way counts as inactive or inconclusive.

Assay [1] is described as follows: qHTS assay for small molecule agonists of the p53 signaling pathway (AID 651631; calls by dose curve; note: nearly all actives have a fitted effect of over 15% in size; note: potency is the fitted concentration of half-maximal effect). In outline:
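Testing took place in human colorectal HCT-116 cells with stable p53RE-driven beta-lactamase. After 16 h of compound exposure at 37 °C, a FRET substrate was added and fluorescence recorded 2 h later.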
A general note: In qHTS, concentration-response curves come from the screen itself.

The nature of assay [2]: qHTS assay for small molecules that induce genotoxicity in human embryonic kidney cells expressing luciferase-tagged ATAD5 (AID 651632). Note: nearly all actives have a fitted effect of over 15% in size. Note: potency is the fitted concentration of half-maximal effect. In outline:
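Genotoxicity read-out via ATAD5-luciferase: HEK293T cells, 16 hr compound incubation at 37C, Amplite detection.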

Assay [3] is described as follows: qHTS assay for small molecule agonists of the p53 signaling pathway - cell viability (AID 651633; calls by dose curve; note: nearly all actives have a fitted effect of over 30% in size; note: potency is the fitted concentration of half-maximal effect). In outline:
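p53RE-bla cells, seeded at 4,000 per well and rested 5 h at 37 C/5% CO2, received compounds in DMSO for 16 h at 37 C. CellTiter-Glo was then added, and luminescence was read after 30 min at room temperature to gauge cytotoxicity.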

The nature of assay [4]: qHTS assay for small molecules that induce genotoxicity in human embryonic kidney cells expressing luciferase-tagged ATAD5 - cell viability (AID 651634; calls by dose curve; note: nearly all actives have a fitted effect of over 25% in size; note: potency is the fitted concentration of half-maximal effect). The method in brief: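 Live-cell protease activity (CellTiter-Fluor, fluorescence) indicates viability. HEK293T cells with luciferase-tagged ATAD5; 15.5 hr compound treatment at 37C.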
A short description of assay [5]: qHTS assay for small molecule disruptors of the mitochondrial membrane potential - cell viability (AID 720634; calls by dose curve; note: nearly all actives have a fitted effect of over 20% in size; note: potency is the fitted concentration of half-maximal effect). In outline:
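Human hepatoma HepG2 cells were treated for 1 hr with test chemicals, then given m-MPI dye and CellTiter-Glo. Cell viability reflects luminescence proportional to cellular ATP.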

The nature of assay [6]: qHTS assay to test for compound auto fluorescence at 535 nm (green) in HepG2 cells (AID 720675).
The nature of assay [7]: qHTS assay to test for compound auto fluorescence at 460 nm (blue) in HEK293 cells (AID 720678). The method in brief: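 Cells were seeded and left to adhere for 4-5 hr at 37C. Compounds were then pin-transferred. After an overnight incubation at 37C under 5% CO2, intrinsic fluorescence at 405/460 nm was measured and referenced to triamterene.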
The nature of assay [8]: qHTS assay to test for compound auto fluorescence at 590 nm (red) in HEK293 cells (AID 720679). In outline:
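Each well held 2,000 HEK293 cells in medium containing 10% dialyzed FBS. Following 4-5 hr attachment at 37C, 23 nL test compound or DMSO was added; plates sat overnight, and red fluorescence (540/590nm) was recorded.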

Assay [9] can be described thus: qHTS assay to test for compound auto fluorescence at 535 nm (green) in HEK293 cells (AID 720680).
A short description of assay [10]: qHTS assay to test for compound auto fluorescence at 460 nm (blue) in HEK293 cell free culture (AID 720681). In outline:
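Test compounds were pinned into cell-free culture medium (DMEM with 10% FBS) and fluorescence was read directly at Ex/Em 405/460 nm. Signals were expressed as fluorescence equivalents of triamterene, with DMSO vehicle as control.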

Assay [11] is described as follows: qHTS assay to test for compound auto fluorescence at 535 nm (green) in HEK293 cell free culture (AID 720682). In outline: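 DMEM + 10% FBS, cell-free; cpd or DMSO pinned in; Ex485/Em535 read; output as fluorescein-equivalent signal.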
Assay [12] in a line: qHTS assay to test for compound auto fluorescence at 590 nm (red) in HepG2 cell free culture (AID 720684). In outline:
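Measured in medium alone (MEM containing 10% FBS) following pintool addition of compound; emission at 590 nm with 540 nm excitation, referenced to Rose Bengal sodium.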

Assay [13] can be described thus: qHTS assay to test for compound auto fluorescence at 460 nm (blue) in HepG2 cell free culture (AID 720685). In outline: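 Compound (23 nL) or DMSO pinned into cell-free MEM with 10% FBS; blue fluorescence read at 405/460 nm excitation/emission, expressed as auto-fluorescence equivalency to triamterene.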
Assay [14] in a line: qHTS assay to test for compound auto fluorescence at 535 nm (green) in HepG2 cell free culture (AID 720686).
The nature of assay [15]: qHTS assay to test for compound auto fluorescence at 460 nm (blue) in HepG2 cells (AID 720687). The method in brief: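 Cells (2,000/well in MEM with 10% FBS) attached overnight at 37 C, then were exposed to compound or DMSO for 1 hr at 37 C, 5% CO2. Fluorescence read at Ex/Em 405/460 nm, expressed as triamterene-equivalent signal.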
The nature of assay [16]: qHTS assay to test for compound auto fluorescence at 590 nm (red) in HEK293 cell free culture (AID 720683). The method in brief: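 Tox21 10K library compounds were pinned into cell-free DMEM with 10% FBS and fluorescence was read at excitation 540 nm. Activity is expressed as Rose Bengal sodium equivalency.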
The target in assay [17] is Glucocorticoid receptor (Homo sapiens) (UniProt P04150). The assay is described as follows: qHTS assay to identify small molecule agonists of the glucocorticoid receptor (GR) signaling pathway (AID 720691; active = well fitted activation curve with a large enough effect in the signal ratio in the repeat runs, not every such curve was filed as active; the % refers to the signal ratio). The method in brief:
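Beta-lactamase reporter activity, read as fluorescence intensity, was measured in GR-bla HeLa cells exposed to compounds for 18 h at 37 C and then loaded with LiveBLAzer B/G FRET substrate for 2 h at room temperature.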

For assay [18] the target is unchanged. The assay is described as follows: qHTS assay to identify small molecule antagonists of the glucocorticoid receptor (GR) signaling pathway (AID 720692; active = well fitted inhibition curve with a large enough effect in the signal ratio in the repeat runs, not every such curve was filed as active; the % refers to the signal ratio). In outline:
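Fluorescence from cleaved LiveBLAzer B/G FRET substrate reports GRE-driven beta-lactamase in HeLa cells; compounds are tested against 5 nM dexamethasone (final) over 18 h at 37 C, substrate incubation 2 h at room temperature.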

Assay [19] in a line: qHTS assay for small molecule disruptors of the mitochondrial membrane potential (AID 720635). Note: potency is the fitted concentration of half-maximal effect. In outline:
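HepG2 cells (2,000/well) attached overnight at 37C, then took compound for 1 hr at 37C, 5% CO2. Mito-MPS dye was added for 30 min; fluorescence was read at 490/535 nm (monomers) and 540/590 nm (aggregates).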

Assay [20] in a line: qHTS assay to test for compound auto fluorescence at 590 nm (red) in HepG2 cells (AID 720674). In outline:
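Intrinsic compound fluorescence in the red window (Ex/Em 540/590 nm) is measured in attached HepG2 cells exposed for 1 hr, DMSO vehicle as baseline, benchmarked to Rose Bengal sodium.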

Chain of Glucocorticoid receptor (Homo sapiens) (P04150 whole entry, looked up): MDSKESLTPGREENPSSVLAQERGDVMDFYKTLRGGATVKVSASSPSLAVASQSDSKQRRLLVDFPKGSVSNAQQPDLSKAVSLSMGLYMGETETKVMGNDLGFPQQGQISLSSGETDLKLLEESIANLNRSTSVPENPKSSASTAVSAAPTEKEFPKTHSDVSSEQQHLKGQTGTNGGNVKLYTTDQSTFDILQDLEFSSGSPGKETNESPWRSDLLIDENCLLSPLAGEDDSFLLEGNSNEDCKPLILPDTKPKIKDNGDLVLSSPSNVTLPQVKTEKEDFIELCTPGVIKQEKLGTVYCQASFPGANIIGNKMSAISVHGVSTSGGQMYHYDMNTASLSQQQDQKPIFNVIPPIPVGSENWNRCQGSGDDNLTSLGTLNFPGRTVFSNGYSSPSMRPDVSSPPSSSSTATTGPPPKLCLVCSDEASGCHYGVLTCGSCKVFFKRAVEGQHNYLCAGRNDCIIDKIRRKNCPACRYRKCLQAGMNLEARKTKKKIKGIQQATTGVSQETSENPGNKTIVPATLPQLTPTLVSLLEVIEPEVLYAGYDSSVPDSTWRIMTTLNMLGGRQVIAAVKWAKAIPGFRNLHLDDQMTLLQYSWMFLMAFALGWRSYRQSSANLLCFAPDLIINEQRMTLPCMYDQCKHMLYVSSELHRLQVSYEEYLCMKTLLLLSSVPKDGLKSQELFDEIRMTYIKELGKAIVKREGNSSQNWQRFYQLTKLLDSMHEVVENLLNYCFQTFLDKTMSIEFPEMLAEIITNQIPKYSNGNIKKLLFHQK

Turning to `CC[C@@H](N)CO`, the Potency entry in assay [1], in assay [2], in assay [3], in assay [4], in assay [5] and in assay [6] was “inactive” in each case. The Potency result in assay [7], in [9], in assay [10], in assay [11], in [13] and in [14] was “inactive” each time. Besides, the Potency entry in assay [15] is “inactive”. For the same compound, the call in assay [8] and in assay [12] was inactive.
For the compound `CC(=O)N[C@@H](CS)C(=O)O`, the Potency entry in [1], in [2], in assay [3], in assay [4], in [5] and in assay [6] was “inactive” throughout. For the same compound, the Potency result in assay [7], in assay [9], in [11], in assay [13], in assay [14] and in assay [15] was “inactive” each time. Besides, the Potency result in assay [17] and in assay [18] was “inactive” throughout. The result in assay [8], in [16] and in [12] was inactive.
Consider `O=S(=O)(O)c1ccc2nc(-c3ccccc3)[nH]c2c1`, for which the Potency entry in assay [1], in assay [2], in assay [4], in assay [19], in assay [6] and in assay [7] was “inactive” each time. For the same compound, the Potency result in assay [9], in [10], in [11], in assay [13], in [14] and in assay [15] was “inactive” in each case. Further, the Potency in assay [3] is 9.44 µM (active) and 26 µM (active); in assay [5], 9.44 µM (active) and 26 µM (active). The compound was called inactive in [8], in [16] and in [12].
Take `COC(c1ccccc1)(c1ccccc1)[C@H](Oc1nc(C)cc(C)n1)C(=O)O`: the Potency entry in [1], in assay [2], in assay [3], in assay [4], in assay [5] and in assay [19] was “inactive” in each case. The Potency entry in [6], in [7], in assay [9], in [10], in assay [11] and in assay [13] was “inactive” each time. In addition, the Potency result in assay [14], in assay [15] and in [17] was “inactive” throughout. The compound was called inactive in assay [8] and in [12].
For `Nc1cc(Cl)c(-c2cc(Cl)c(N)cc2Cl)cc1Cl`, the Potency is 68.5 µM (active) and 68.6 µM (active) in assay [1]; 13.7 µM (active) in assay [2]; 61.1 µM (active) and 54.5 µM (active) in [3]; 30.6 µM (active) in assay [4]; 48.5 µM (active) and 54.5 µM (active) in assay [5]; 9.68 µM (active) and 13.7 µM (active) in assay [19]. The call in assay [20], in assay [8], in assay [16] and in assay [12] was inactive. Further, the Potency entry in assay [6], in assay [7], in assay [9], in assay [11], in assay [13] and in [14] was “inactive” in each case. Besides, the Potency entry in assay [15] was “inactive”.
Take `C[N+]1([O-])CCOCC1`: the Potency entry in assay [1], in [2], in assay [3], in assay [4], in assay [5] and in assay [19] was “inactive” in each case. Further, the Potency entry in assay [6], in assay [7], in assay [9], in [10], in [11] and in assay [13] was “inactive” each time. In addition, the Potency entry in assay [14], in [15] and in [17] was “inactive” throughout. The outcome in [20], in assay [8], in assay [16] and in [12] was inactive.
With `CC1=C(C=O)C(C)(C)CC=C1`, the Potency result in [1], in [2], in assay [3], in assay [4], in assay [5] and in assay [6] was “inactive” each time. The Potency result in assay [7], in assay [9], in [11], in assay [13], in assay [14] and in assay [15] was “inactive” in each case. The Potency result in assay [17] and in [18] was “inactive” in each case. Also, the compound was classed as inactive in assay [8], in [16] and in assay [12].
